This is a sample that favours compounds with a hit; in the whole collection about 0.88% have one here.
MT1-MMP txn act = activates MT1-MMP transcription | HT1080 MT1-MMP promoter luciferase reporter, luminescence, overnight; active compounds read high | activation factor at 10 µM | 86,000 compounds, 0.16% hits;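 active = activation factor of at least 2 for MT1-MMP transcription at 10 µM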
HER2 expr 66K = lowers expression of human Her2 kinase. P04626. SKBR-3 HER2 protein level, AlphaScreen, 18-24 h; active compounds read low. HER2 level % of control, % at 10 µM. 65,000 compounds, 0.69% hits;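 active = HER2 level under 5% of the carrier-only control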;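 note: 100% = DMSO carrier and 0% = 500 nM PU-H71 HSP90 inhibitor; lower value means stronger loss of Her2 protein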
FXIa mix inh = factor XIa (human) inhibition, mixture screen; purified FXIa, fluorogenic substrate, pooled mixtures; inhibition, % at 5 µM; 62,000 compounds, 0.19% hits;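 note: each value is inhibition by a whole ten-compound pool holding the compound; 0% = enzyme with no mixture and 100% = wells lacking enzyme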
FXIIa inh mix = inhibitors of human coagulation factor XIIa, pooled mixtures; purified FXIIa, fluorogenic substrate; inhibition, % at 5 µM; P00748; 62,000 compounds, 0.2% hits;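 note: 0% = enzyme without compound and 100% = no enzyme blank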
An asterisk follows results filed as active; . = not tested or not shown. Cut-off read from the data, not from the text of the source, unless noted: active = inhibition above about 20% (passing the limit was not always enough); inactive = the rest.

SMILES	MT1-MMP txn act	HER2 expr 66K	FXIa mix inh	FXIIa inh mix
N#Cc1c(-c2ccco2)cc(-c2ccccn2)nc1N	1.3	-1.2*	-13	2
CCOC(=O)c1ccc(N=c2sc(C(=O)OC)cc(=O)n2Cc2ccco2)cc1	0.8	2.9*	3	5
O=S(=O)(c1ccc2c(c1)C(=NO)c1cc(S(=O)(=O)N3CCCCC3)ccc1-2)N1CCCCC1	0	-22*	17	-16
Clc1ccc2c(c1)C(N1CCNCC1)=Nc1ccccc1O2	1.1	101	6	-8
COC(=O)C1(C)C=CC2(CCCCC2)N1C(=O)c1ccccc1 (configuration not stated)	1.1	.	.	.
CCN(CC)C(=O)c1csc(Nc2ccc(C)cc2)n1	1.3	-20*	-25	12
CN(CC(=O)NC(c1ccccc1)c1ccccc1)Cc1nc2ccccc2c(=O)[nH]1	1.1	.	.	.
CCOC(=O)c1ccc(NC(=O)N2CC(C)OC(C)C2)cc1 (configuration not stated)	2*	115	-3	3
O=C(O)C[CH2][Ge](=[O])[O][Ge](=[O])[CH2]CC(=O)O	1	.	.	.
Cc1nc(N)sc1-c1csc(Nc2ccccc2)n1	2.3*	.	5	3
O=S1(=O)C=C(Sc2nc3ccccc3s2)c2ccccc21	1.2	-18*	5	0
COc1ccc(-c2csc(NCc3ccco3)n2)cc1	0.8	98	7	6
CC(C)c1cccc2nc3c(c([Si](C)(C)C)c12)Cn1c-3cccc1=O	1.1	.	.	.
